Screening results (PubChem BioAssay)
This is a sample that favours compounds with a hit; in the whole collection about 2.3% have one here.
HTT ATP protect: cytoprotection in Huntington HTT-Q103 PC12 cell model | PC12 HTT-Q103 induced, cytoprotection, ATP luminescence, 40 h | Potency, µM (highest dose often 56.4 µM), inactives show cytoprotection (ATP increase), hits mostly activators | 230,000 tested, 0.14% active; note: potency is the fitted concentration of half-maximal effect; % of control where 0% means no effect; nearly all actives have a fitted effect of over 45% in size
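ATP quantification (ATPlite) reports survival of PC12 cells in which tebufenozide, 100 nM final, switches on Htt exon 1 with 103 glutamines linked to GFP; compounds are titrated.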
JMJD2E inh: JMJD2E (human) inhibition. B2RXH2. JMJD2E catalytic domain, FDH-coupled NADH fluorescence (FDH is formaldehyde dehydrogenase). Potency, µM (top dose mostly 57.1 µM), without a hit: at the highest dose activity change, negative = inhibition, actives largely listed as inhibitors. 230,000 tested, 1.6% active; active = well fitted inhibition curve with a large enough effect, not every such curve was filed as active; inconclusive = small, poorly fitted or top-dose-only effect, or another doubt; inactive = no such curve, though single readings can be large or run the other way;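 note: potency is the fitted concentration of half-maximal effect; 0% = wells with enzyme and -100% = buffer wells without enzyme; nearly all actives have a fitted effect of over 50% in size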
Target sequence (B2RXH2 1-337 limits assumed): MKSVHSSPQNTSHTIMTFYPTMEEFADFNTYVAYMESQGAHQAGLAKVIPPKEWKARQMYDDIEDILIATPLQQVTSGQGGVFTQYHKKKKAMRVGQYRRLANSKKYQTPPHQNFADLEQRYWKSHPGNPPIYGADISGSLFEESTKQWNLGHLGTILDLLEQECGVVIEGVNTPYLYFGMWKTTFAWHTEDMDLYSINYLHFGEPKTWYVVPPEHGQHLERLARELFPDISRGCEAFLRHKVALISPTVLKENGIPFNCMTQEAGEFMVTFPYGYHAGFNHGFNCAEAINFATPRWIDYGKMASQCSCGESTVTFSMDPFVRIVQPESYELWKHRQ
RGS12 GoLoco inh: inhibitors of human Gai1-RGS12 GoLoco interaction (red fluorophore); Gai1:RGS12 GoLoco peptide FP, rhodamine, 10 min; P63096; Potency, µM (series often up to 61.6 µM), for inactives: at the top dose activity, negative = inhibition, most hits filed as inhibitors; 230,000 tested, 0.44% active; active = well fitted inhibition curve with a large enough effect, not every such curve was filed as active; inactive = no such curve, though single readings can be large or run the other way; note: potency is the fitted concentration of half-maximal effect; % is set by controls: 0 for no effect and ±100 for the full control effect; nearly all actives have a fitted effect of over 30% in size
FBPA coupling cs: counter-screen for Giardia aldolase inhibitors: coupling enzyme system | AID 2472 | activity change, negative = inhibition, % at 58.2 µM, hits read low | 290,000 tested, 0.67% active | coupling enzyme system counterscreen, AmpLite Red fluorescence; in the data active = activity change below about -30%; note: % is set by controls: 0 for no effect and ±100 for the full control effect
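Final compound at 57.5 uM, incubated 10 min at RT with coupling enzyme reagent (glyceraldehyde-3-phosphate), then 20 min with substrate and AmpLite Red detection. Fluorescence read at 525/598 nm; tests interference with the coupling assay, not aldolase inhibition.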
HttQ103 aggreg: reduces HttQ103-GFP aggregates in PC12 cells | 220,000 tested, 1.1% active | AID 1688 | Potency, µM (series often up to 46.1 µM), inactives show top-dose activity change, negative = inhibition, most hits filed as inhibitors | PC12 HttQ103-GFP aggregates, Acumen cytometry, 40 h; note: potency is the fitted concentration of half-maximal effect; % is set by controls: 0 for no effect and ±100 for the full control effect; nearly all actives have a fitted effect of over 60% in size
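Using laser scanning cytometry, GFP-positive aggregates were counted after lysis of PC12 cells induced with 100 nM tebufenozide to express HTT exon 1 Q103–GFP. Compounds were tested in titration.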
VDR inh: blocks the human vitamin D receptor. 400,000 tested, 0.93% active. Potency, µM, without a hit: max response, negative = inhibition, hits mostly inhibitors. VDR-SRC2-3 peptide fluorescence polarization, 2 h. AID 504847. P11473; note: potency is the fitted concentration of half-maximal effect; % is set by controls: 0 for no effect and ±100 for the full control effect
Target sequence (P11473 whole entry, looked up): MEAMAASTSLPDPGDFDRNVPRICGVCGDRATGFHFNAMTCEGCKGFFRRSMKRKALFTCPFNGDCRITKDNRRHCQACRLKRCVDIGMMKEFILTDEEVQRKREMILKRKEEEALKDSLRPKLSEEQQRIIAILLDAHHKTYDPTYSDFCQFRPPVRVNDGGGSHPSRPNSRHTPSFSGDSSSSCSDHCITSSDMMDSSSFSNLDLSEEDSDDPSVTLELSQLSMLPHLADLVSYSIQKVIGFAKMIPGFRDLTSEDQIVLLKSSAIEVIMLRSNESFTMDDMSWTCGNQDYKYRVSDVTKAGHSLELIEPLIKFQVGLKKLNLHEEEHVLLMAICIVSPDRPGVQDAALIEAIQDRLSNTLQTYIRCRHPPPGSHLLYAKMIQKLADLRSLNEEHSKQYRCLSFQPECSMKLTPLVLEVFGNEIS
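The screen uses fluorescence polarization to detect compounds that interfere with recruitment of the SRC2-3 coactivator peptide to VDR; plates are read after 2 h at room temperature.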
The depositor's hits bear a star; ? = inconclusive; · = no result given; ! = not confirmed by another sample; [ ] = another dose, or the depositor's remark. Unless noted, calls come from the whole dose curve; as a rule, active = well fitted curve in the direction sought with a large enough effect; inconclusive = small, poorly fitted or top-dose-only effect, or another doubt; inactive = no such curve, though single readings can be large; an effect the other way counts as inactive or inconclusive.

SMILES	HTT ATP protect	JMJD2E inh	RGS12 GoLoco inh	FBPA coupling cs	HttQ103 aggreg	VDR inh
c1ccc(CNc2ccnc(-c3cccnc3)n2)cc1	0%	·	7%	-1	·	40µM*
N#CC1=C(N)Oc2cc(N)ccc2C1c1ccsc1 (centres undefined)	·	3%	8%	-2	-22%	-15%
COc1ccc(Cn2nnc3c(=O)[nH]c(C4CCN(C(=O)c5ccc(C)cc5)CC4)nc32)cc1OC	·	·	·	·	·	19%
Cn1c(=O)oc2cc(S(=O)(=O)NCc3ccc(C(=O)O)cc3)ccc21	-6%[10 µM]	5%	38%	0	-7%[9.22 µM]	13%
O=C(CN1CCN(CC(=O)Nc2cccc(F)c2)CC1)NCC1(N2CCOCC2)CCCCC1	·	·	·	·	·	10%
CC(C)(C)c1cc(/C=C(\C#N)C(N)=S)cc(C(C)(C)C)c1O	-50%	?	104%	·	·	35µM*
Cn1nc([N+](=O)[O-])nc1Sc1nnc(-c2ccccc2)o1	17%	0%	3%	-8	?	-9%
C=C1C2=CC(=O)OC(c3ccoc3)[C@]2(C)CCC1[C@]1(C)C=CC(=O)C(C)(C)C1CC(=O)OC (some centres undefined)	11%	-6%	1%	-3	·	40µM*
CCCNc1c(F)c(F)c2c(C)c3ccccc3nc2c1F	-27%	-4%	28µM*	-16	-32%	-9%
C[N+]12CCCCC1C(COC(=O)c1ccc3c(c1)OCO3)CCC2 (centres undefined)	0%	22µM*	-105%	4	-8%	-15%
Oc1ccc(/C=N\Nc2cc(N3CCOCC3)nc(N3CCOCC3)n2)c(O)c1	-4%[10 µM]	14µM*	-3%	-20	-28%	1%
CC1CC(C)CN(C(=O)COC(=O)COc2ccccc2C#N)C1 (centres undefined)	·	·	·	·	·	26%
O=C(CP(=O)(c1ccccc1)c1ccccc1)N/N=C/c1cc(Br)cc(Br)c1O	?	?	6%	2	11µM*	6%
CCc1ccc2oc(-c3ccc(OC)cc3)cc(=Nc3cccc(C(=O)O)c3)c2c1	-126%	?	4%	2	?	79µM*
O=C(NCCOc1ccccc1Cl)c1ccc2c(c1)S(=O)(=O)c1cc(Cl)ccc1C2=O	·	·	·	·	·	-25%
CSc1ccc(CCNC(=O)Cn2ncc3c(=O)oc4ccccc4c32)cc1	·	·	·	·	·	-9%
O=C1NC(=O)/C(=C\c2ccc(N3CCOCC3)o2)N1	?	-23%	-10%	-5	-25%	25µM*
COc1cccc2c1C(=O)C=C(C)C2=O	9%[0.074 µM]	-13%	6%	-39*	14µM*	40µM*
Cc1ccc(-n2nnnc2-c2cnoc2-c2cccc(F)c2)cc1	-15%[10 µM]	4%	4%	-1	-28%	50µM*
O=C(O)Cc1cccc2c(=O)cc(-c3ccccc3)oc12	3%[10 µM]	·	2%[14.2 µM]	·	·	·
Cc1ccc(CNC(=O)C(Cc2ccccc2)NS(=O)(=O)c2cccs2)cc1 (centres undefined)	6%	-10%	9%	-1	?	15%
Cc1ccc(S(=O)(=O)N/N=C/c2cc(Br)ccc2O)cc1	22%[10 µM]	2%	5%	3	34%[9.22 µM]	0%
N#Cc1c(NC(=O)c2ccccc2Cl)n(Cc2ccccc2)c2nc3ccccc3nc12	-18%[10 µM]	?	118%	-39*	?	?
Cc1ccc(CC(Cc2nc3ccccc3[nH]2)c2nc3ccccc3[nH]2)cc1 (centres undefined)	-14%[1.9 µM]	7%	4%	6	·	·
CCNC(=O)/C=C1\NC(C)(C)Cc2c1ccc1ccccc21	-10%	-8%	4%	0	-26%	-14%
SMILES	HTT ATP protect	JMJD2E inh	RGS12 GoLoco inh	FBPA coupling cs	HttQ103 aggreg	VDR inh
O=C1/C(=C/c2ccco2)SC(=S)N1CC1CCCO1 (centres undefined)	12%[10 µM]	11µM*	75%	-13	-8%[9.22 µM]	-3%
C/C(=N\NC(N)=S)C12CC3CC(CC(C3)C1)C2	3.2µM*	-11%	-1%	1	-9%	-3%
COc1cc(-c2cc(=O)c3c(O)c(OC)c(OC)c(O)c3o2)ccc1O	-9%[10 µM]	20µM*	0%	-5	3%[9.22 µM]	-9%
O=C(N/N=C/c1ccc(OC(=O)c2cccs2)cc1)c1ccccn1	·	·	·	-1	·	-11%
Cc1ccc(C(C)NC(=O)CSc2ccc(S(=O)(=O)N3CCOCC3)cn2)cc1C (centres undefined)	·	·	·	·	·	15%
O=C1CCCC2CCCCN12 (centres undefined)	-28%[150 µM]	·	2%[186 µM]	-2	·	0%
Cc1ccccc1NS(=O)(=O)c1cc(C(=O)NCc2ccncc2)ccc1Cl	·	·	·	-1	·	6%
Cc1ccc(NC(=O)c2cc(N3C(=O)CCC3=O)ccc2N2CCOCC2)cc1	-7%[10 µM]	-14%	2%	1	-16%[9.22 µM]	0%
CCCCCCn1c(SCC(=O)OC)nc2c1c(=O)[nH]c(=O)n2C	-16%[10 µM]	2%	-12%	-3	9%	22µM*
CC(=O)c1cccc(N=c2scc(-c3ccc(S(=O)(=O)N4CCOCC4)cc3)n2CCO)c1	·	-17%	38%	0	?	-9%
C[C@H](O)[C@H](O)[C@@H](O)c1cnc2nc(N)[nH]c(=O)c2n1	-1%	·	·	·	·	·
Cc1c(Cc2ccccc2)sc(/N=C/c2c(O)ccc3ccccc23)c1C(N)=O	17%[10 µM]	?	234%	-12	-21%	-26%
CCc1cc2c(nc1CC)CCN(CC/C(C)=N/OC[C@H]1O[C@H](c3ccccc3)C=C[C@@H]1Oc1ccc(OC)cc1)C2	-34%[10 µM]	35µM*	63%	1	?	·
Cc1nc2ccccc2n1/N=C/c1ccc([N+](=O)[O-])s1	2%[10 µM]	-18%	-3%	-5	5µM*	-1%
CCCNC(=O)c1cc(-c2ccc(O)cc2)on1	-45%	·	·	·	·	·
COc1ccc(NC2C=CS(=O)(=O)C2)c(OC)c1 (centres undefined)	-1%[0.074 µM]	1%	0%	-41*	6%	5%
CCOc1ccc(N(CC(=O)Nc2cccc(OC)c2)S(=O)(=O)c2c(C)noc2C)cc1	-8%[10 µM]	2%	0%	-6	-29%	-1%
COc1ccc(-c2csc3ncnc(NCCN4CCOCC4)c23)cc1	-26%	4%	11%	-1	13µM*	1%
CCOC(=O)NC(NS(=O)(=O)c1ccccc1)(C(=O)OCC)C(F)(F)F (centres undefined)	·	-9%	0%	2	-20%	-12%
COc1ccccc1[C@@]1(C)ON(c2ccccc2C(F)(F)F)C1=O	·	·	·	·	·	-2%
COc1ccc(S(=O)(=O)NC(C)C(=O)NCc2ccccn2)cc1Cl (centres undefined)	·	·	·	0	·	1%
FC(F)(F)c1cc(-c2ccccc2)nc(N2CCCCCC2)n1	-4%[0.074 µM]	-15%	6%	-1	-24%	-8%
